From ChEMBL document CHEMBL3988442, “University of Dundee, Small-Polar-MMV Screening Library” (2021)

Target: T1, Aspartate--tRNA(Asp/Asn) ligase (Mycobacterium tuberculosis (strain ATCC 25618 / H37Rv)) (UniProt P9WFW3); further: in the data most compounds retested in dose-response had high values
T1 sequence (whole entry): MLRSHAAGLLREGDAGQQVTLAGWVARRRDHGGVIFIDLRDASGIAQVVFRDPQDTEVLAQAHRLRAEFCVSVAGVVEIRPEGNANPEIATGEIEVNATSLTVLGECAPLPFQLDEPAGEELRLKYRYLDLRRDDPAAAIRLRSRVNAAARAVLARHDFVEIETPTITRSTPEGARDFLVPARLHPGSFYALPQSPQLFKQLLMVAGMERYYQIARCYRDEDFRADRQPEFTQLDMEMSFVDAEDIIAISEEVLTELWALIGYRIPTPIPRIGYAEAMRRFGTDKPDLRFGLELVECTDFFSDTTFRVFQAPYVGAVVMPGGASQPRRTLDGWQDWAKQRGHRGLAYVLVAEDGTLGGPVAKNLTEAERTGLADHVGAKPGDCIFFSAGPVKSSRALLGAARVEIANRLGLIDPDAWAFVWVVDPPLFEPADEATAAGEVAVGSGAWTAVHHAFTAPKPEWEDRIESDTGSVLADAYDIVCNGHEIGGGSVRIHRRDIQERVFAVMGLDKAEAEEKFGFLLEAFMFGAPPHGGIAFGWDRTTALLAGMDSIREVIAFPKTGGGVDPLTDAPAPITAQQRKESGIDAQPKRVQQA
Assay: Assay for Asp RNA synthetase-1 from Mycobacterium tuberculosis
Assay type: functional
Design: scale not given: direction of the effect not stated beside the values
Conditions: 30 µM

Row | SMILES | Percent Effect [%]
1 | CN1CCN(C(CNC(=O)CCn2cccn2)c2cccs2)CC1 (stereo not given) | -1.05
2 | Cn1ccnc1SCc1nc(C(C)(C)NC(=O)OC(C)(C)C)no1 | -0.333
3 | CCc1nc(CCNC(=O)Nc2cc(C(N)=O)sc2C)cs1 | -1.32
4 | Cc1cnn(CCNCc2csc(C)n2)c1 | 0.747
5 | CC(C)SCC(=O)N1CCc2c(nc(N(C)C)nc2N(C)C)C1 | -3.12
6 | CCC(O)CNC(=O)C1(N(C)Cc2ccccc2)Cc2ccccc2C1 (stereo not given) | 2.72
7 | Cc1cnn(CCNCc2ccc(OCc3csc(C)n3)cc2)c1 | -0.126
8 | Cc1nccn1CCC1CCCCN1Cc1ccc(N(C)C)nc1 (stereo not given) | 2.17
9 | CC(NC(=O)NCC1(O)CCC1)c1ccc(OCC2CC2)c(F)c1 (stereo not given) | -6.14
10 | CC(=O)c1cn(CC(=O)NC(C(=O)O)C(C)C)c2ccccc12 (stereo not given) | -0.402
11 | Cc1oc(C(=O)O)cc1S(=O)(=O)Nc1c(F)cccc1-n1cccn1 | -2.17
12 | Cc1ccc(CNC(=O)N(Cc2ccccc2F)C2CC2)cn1 | -0.931
13 | O=C1O[C@@H]2CN(Cc3ccccc3)C[C@@H]2N1CCCN1CCOCC1 | -3.37
14 | Cc1cnn(Cc2cc(F)ccc2F)c1NC(=O)C1COCCO1 (stereo not given) | -0.287
15 | Cc1cc(C)n(-c2cncc(NCCNC(=O)CC3CCCC3)n2)n1 | 0.268
16 | CCc1nc(NS(=O)(=O)c2ccc(C)cc2Cl)no1 | -5.6
17 | Cc1ccc(CNCc2nnc3n2CCCC3C(F)(F)F)s1 (stereo not given) | 4.24
18 | Cc1ccc(C(NC(=O)[C@H]2CC[C@@H](O)CC2)c2cccnc2)cc1C (stereo not given in full) | -3.21
19 | Cc1ccc(CNCc2nnc3n2CCCC3C(F)(F)F)o1 (stereo not given) | 0.425
20 | O=C(Nc1cc(C(F)(F)F)c[nH]c1=O)N1CCCSCC1 | 5.77

Target: Shiga toxin 2 (Escherichia coli O157:H7) (UniProt P09385+P09386)
Assay: E. coli 0.157:H7 Shiga Toxin SOP - stx2 screening assay
Assay type: functional
Design: scale not given: direction of the effect not stated beside the values
Conditions: 30 µM

Row | SMILES | Percent Effect [%]
21 | CC(CNCc1ccncc1)Oc1ccccn1 (stereo not given) | -57
22 | N#Cc1cn(C2CC2)c(=O)n(CC(O)c2ccc(OC(F)F)cc2)c1=O (stereo not given) | 14
23 | O=C(CCc1cccnc1)N(Cc1ccsc1)CC1CCCO1 (stereo not given) | -0.116
24 | Cc1cn2c(n1)CCC(NC(=O)CCC(F)(F)F)C2 (stereo not given) | 5.05
25 | CCn1cnnc1CNC(=O)N1CCN(Cc2ccccc2)CC1 | 8.37
26 | Cc1ccc(Nc2nccc(C3CCCN(CC(=O)N(C)C)C3)n2)nc1 (stereo not given) | -28.3
27 | Cc1n[nH]c(C)c1NC(=O)CN1CCOC(Cn2cccn2)C1 (stereo not given) | 31.6
28 | CC(NC(=O)NCC1(O)CCC1)c1ccc(OCC2CC2)c(F)c1 (stereo not given) | -4.99
29 | Cc1cc(C)n(-c2cncc(NCCNC(=O)CC3CCCC3)n2)n1 | -15.9
30 | O=C(Nc1cc(C(F)(F)F)c[nH]c1=O)N1CCCSCC1 | 8.92
